Experimental data from PubChem BioAssay AID1044 (The Scripps Research Institute Molecular Screening Center, 2008).
About 240 (1.5%) of roughly 16,000 compounds were called active. No stated cut-off is given here; in the data, active means activation above about 80%; inactive means the rest. The list comes from a sample in which actives are over-represented; it also holds similar structures and randomly drawn compounds.

These molecules were tested against Sphingosine 1-phosphate receptor 1 (Homo sapiens) (UniProt P21453) (assay: activates the human S1P1 receptor (AID 1044)). Conditions: S1P1 agonist cell-based reporter assay; at 4.5 µM; hits give high values.
Sequence of Sphingosine 1-phosphate receptor 1 (Homo sapiens) (P21453 whole entry, looked up): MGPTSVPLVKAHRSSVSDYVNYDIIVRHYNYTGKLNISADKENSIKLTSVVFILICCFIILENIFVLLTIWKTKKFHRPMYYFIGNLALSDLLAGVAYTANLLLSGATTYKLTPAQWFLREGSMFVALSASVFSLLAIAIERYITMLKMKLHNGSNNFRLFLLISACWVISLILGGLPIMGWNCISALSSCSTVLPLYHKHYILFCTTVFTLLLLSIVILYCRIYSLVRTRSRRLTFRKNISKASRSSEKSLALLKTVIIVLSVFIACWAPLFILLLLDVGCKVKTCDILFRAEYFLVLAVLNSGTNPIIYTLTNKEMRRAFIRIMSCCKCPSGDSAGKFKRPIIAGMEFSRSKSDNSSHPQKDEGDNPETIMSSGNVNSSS
For `N/C(=N\OS(=O)(=O)c1ccc(C(F)(F)F)cc1)C1CSCCS1` (configuration not stated), the activation was 6.24% (inactive). With `CCCCNC(=O)OCCSCCS(=O)(=O)c1ccc(Cl)cc1` the activation was -12.4% (inactive). `Cc1ccc(S(=O)(=O)NC(=O)NCCSCc2ccco2)cc1` was tested, and the activation was -7.47% (inactive). With `Cc1nnsc1-c1nnc(SCC(=O)c2ccc3c(c2)OCO3)n1C1CC1` the activation was 0.92% (inactive). In the case of `Clc1ccc(-c2csc(N/N=C\c3ccn[nH]3)n2)cc1`, the activation was 8.84% (inactive). `COc1cccc(NC(=S)N(CCC#N)C2CCCCC2)c1` was tested, and the activation was -17.6% (inactive). With `CSC(=Nc1ccccc1C(F)(F)F)N1CCCC1` the activation was 62.5% (inactive). For `CC1=C(C(=O)O)N2C(=O)[C@H](NC(=O)[C@@H](N)c3ccccc3)C2SC1` (some centres not stated), the activation was 8.53% (inactive). In the case of `Cc1cc(CNCC(O)C(F)(F)F)no1` (configuration not stated), the activation was -6.99% (inactive). `Cn1ncc(Br)c1NC(=O)C(C)(C)C` was tested, and the activation was 1.4% (inactive). With `CCCCCCNC(=O)NCCCCCC` the activation was -9.06% (inactive). For `CC(C)S(=O)(=O)c1cscc1N/C=C(/C#N)C(=O)c1cccs1`, the activation was 21.3% (inactive). With `COC(=O)c1ccc(S(=O)(=O)NNC(=O)c2cn3cc(C(F)(F)F)cc(Cl)c3n2)n1C` the activation was -20.2% (inactive). In the case of `CCCS(=O)(=O)c1csc(C(=O)OC)c1N/N=C/c1cccs1`, the activation was -27.2% (inactive). For `COc1ccc(/C=C(\NC(=O)c2ccccc2)C(=O)N/N=C/c2ccc3c(c2)OCO3)cc1`, the activation was 7.34% (inactive). For `CCOC(=O)NC(=O)/C(=C/NC(C)C)C(=O)OCC`, the activation was 22.7% (inactive). With `O=C1CC(c2ccccc2)C(=O)N1Cc1cccs1` (configuration not stated) the activation was 1.62% (inactive). `O=S(=O)(Oc1cccc(C(F)(F)F)c1)c1cc(S(=O)(=O)c2ccccc2)cs1` was tested, and the activation was 4.61% (inactive). With `COc1c(Br)cc(C#N)cc1Br` the activation was -9.06% (inactive). For `CCOC(=O)c1c(NC(=S)Nc2ccccc2)sc2c1CCN(C)C2`, the activation was -17.2% (inactive). With `O=C(NC1Cc2ccccc2C1)c1nnc(-c2ccccc2)o1` the activation was 62.1% (inactive). `CC(C)(C)C(=O)Nc1c(Br)c(C2CC2)nn1-c1ccccc1` was tested, and the activation was 4.11% (inactive). For `S=C(NNC(=S)NC1CC2C=CC1C2)NC1CC2C=CC1C2` (configuration not stated), the activation was -6.61% (inactive). With `CC(=O)Nc1ccc(S(=O)(=O)NNc2c(Cl)cncc2Cl)cc1Cl` the activation was 80.4% (active). In the case of `CC1CC(NC(=O)/C(C#N)=C/c2ccc[nH]2)CC(C)(C)C1` (configuration not stated), the activation was -5.85% (inactive). In the case of `CCOC(=O)c1sc(SCCS(=O)(=O)c2ccc(Cl)cc2)c(C#N)c1-c1ccccc1`, the activation was -6.04% (inactive). `O=C1/C(=C/c2ccc3c(c2)OCO3)CCC/C1=C\c1ccc2c(c1)OCO2` was tested, and the activation was 11.5% (inactive). With `CC(C)N(C(=O)c1ccc(-c2ccccc2F)cc1)C(C)C` the activation was 5.33% (inactive). `COc1ccc(-c2ccc(/C=N/NC(=O)CCc3ccc(O)cc3)s2)cc1` was tested, and the activation was 76.7% (inactive). For `COc1ccc(CCNCC(O)Cn2ccc3ccccc32)cc1OC` (configuration not stated), the activation was 5.51% (inactive). In the case of `COc1ccc2c(c1)CCCC2=Nc1ccccc1C(F)(F)F`, the activation was 76.9% (inactive). For `CCOc1ccc(NC(=S)N2CCC(c3ccccc3OC)CC2)cc1`, the activation was -5.17% (inactive). For `Cc1cc(CNC(=O)c2cc(C)n(C)n2)no1`, the activation was 0.51% (inactive). In the case of `CC1(C)C=Cc2cc(-c3noc(-c4ccccc4)n3)ccc2O1`, the activation was 96.3% (active). With `O=C(/C(=N\N=C\c1ccc2c(c1)OCO2)c1ccccc1)c1ccccc1` the activation was 101% (active). For `O=C(c1cnn(-c2ccc(Cl)cc2)n1)c1cccs1`, the activation was 3.48% (inactive). In the case of `Cc1[nH]ncc1S(=O)(=O)c1ccc(Cl)cc1`, the activation was 2.45% (inactive). In the case of `COC(OC)c1ccc(C#N)c(SCC(=O)Nc2ccc(C(F)(F)F)cc2)n1`, the activation was -16.6% (inactive). `NNC(=O)COc1ccc(C2SCCS2)cc1` was tested, and the activation was -2.77% (inactive). With `O=C(Nc1cc2ccccc2s1)N1CCN(Cc2c(F)cccc2Cl)CC1` the activation was 8.18% (inactive). With `Cc1nn(S(=O)(=O)c2ccc(Cl)cc2)cc1-c1ccccc1` the activation was -1.3% (inactive). `O=C(c1ccc(F)cc1)C1CCN(Cc2cn[nH]c2-c2ccccc2)CC1` was tested, and the activation was -8.25% (inactive). For `COc1cccc2cc(C(=O)O)oc12`, the activation was -0.93% (inactive). With `Cc1nc(-c2ccc(NC(=O)COCC(=O)O)cc2)cs1` the activation was -4.96% (inactive). For `COC(=O)C1=C(c2ccccc2)C(c2ccccc2)=C(C(=O)OC)C1=O`, the activation was 6.63% (inactive). `CCc1ccc(S(=O)(=O)Nc2ccc(C)c(NS(C)(=O)=O)c2)cc1` was tested, and the activation was 6.03% (inactive). `Clc1ccc(-c2csc(-c3cnccn3)n2)s1` was tested, and the activation was 1.06% (inactive). In the case of `CSc1nc2c(c(/C=C/c3ccccc3)c1C#N)CCC2`, the activation was -18.1% (inactive). `O=C(NCc1cccnc1)c1ccccc1NC(=O)c1c(F)cccc1F` was tested, and the activation was 10.3% (inactive). `Cc1ccc(NC(=O)c2ccccc2NC(=O)c2ccccc2)cc1` was tested, and the activation was -30.9% (inactive). With `NC(N)=N/C(N)=N/c1nnc(C(F)(F)F)s1` the activation was -5% (inactive). `Cc1csc(/N=C/N(C)C)c1C#N` was tested, and the activation was -3.89% (inactive). For `CC1(C)CCc2cc(-c3ccnc(SCC(=O)c4ccccc4)n3)ccc2O1`, the activation was -11.3% (inactive). `NC(CC(=O)O)c1ccccc1` (configuration not stated) was tested, and the activation was 6.64% (inactive). `COC(=O)C1=C(NNc2ccccc2)CSC1` was tested, and the activation was 6.31% (inactive). `CC(=O)c1ccc(NC(=O)OC2CCSC2)cc1` (configuration not stated) was tested, and the activation was -3.04% (inactive). With `Cn1nc(C(C)(C)C)c(NC(=O)c2sccc2Cl)c1C(C)(C)C` the activation was -7.37% (inactive). `Cn1c(=O)c(C#N)cn(-c2ccccc2)c1=O` was tested, and the activation was -15.9% (inactive). In the case of `Cc1onc(-c2ccccc2)c1C(=O)Sc1ccc(C(F)(F)F)cn1`, the activation was -5.64% (inactive). `Fc1cccc(Cl)c1CN1CCN(c2ncnc3scc(-c4cccs4)c23)CC1` was tested, and the activation was 10.1% (inactive). With `CCOC(=O)NN(C(=O)OCC)c1c(C)c(C)c(C)c(C)c1C` the activation was 6.8% (inactive). With `CO/N=C(/C)c1ccc2c(c1)CCO2` the activation was -16.7% (inactive). `COC(=O)C(C#N)c1ccc(C(F)(F)F)cc1[N+](=O)[O-]` (configuration not stated) was tested, and the activation was 14.5% (inactive). In the case of `N/C(=N\OC(=O)Nc1ccccc1)c1ccc(Oc2c(Cl)cncc2Cl)cc1`, the activation was 13.7% (inactive). For `COc1ccc(NC(NC(=O)c2ccc(OC)cc2)(C(F)(F)F)C(F)(F)F)cc1`, the activation was 4.17% (inactive). In the case of `O=C(CNC(=O)c1ccccc1F)c1ccc(Br)cc1`, the activation was 84.7% (active). With `O=C(O)c1nccnc1C(=O)O` the activation was -16.2% (inactive). With `O/N=C(\c1ccccc1)c1ccccn1` the activation was -7.69% (inactive). `CCOC(=O)c1c(-c2ccco2)csc1NC(=O)Nc1ccc(Cl)cc1` was tested, and the activation was -5.82% (inactive). `Cc1cc(C2=CSC3=NCCN23)ccc1Cl` was tested, and the activation was 8.4% (inactive). `CCOC(=O)Cc1csc(NC(NC(=O)OCC)(C(F)(F)F)C(F)(F)F)n1` was tested, and the activation was -11.5% (inactive). In the case of `Cc1ccc(Sc2cc(C)c(C)cc2N)c(C)c1`, the activation was 10.7% (inactive). In the case of `O=C1c2ccccc2O[C@@H](c2ccccc2)[C@@H]1NC1CCCCC1`, the activation was 75.6% (inactive). `CO/N=C1\C(=O)N(C)c2ccccc21` was tested, and the activation was -2.23% (inactive). With `CCOC(=O)c1sc2ccccc2c1N` the activation was -24.7% (inactive). For `O=C(O)CSC(SCC(=O)O)c1ccc2c(c1)OCO2`, the activation was -4.07% (inactive). With `COc1ccc(OC)c(CNC(=O)Cc2cccs2)c1` the activation was 2.66% (inactive).
